# Measured values: ChEMBL document CHEMBL4513146, “CO-ADD screening of Karazin Kharkiv National University (Ukraine) compounds”
# Results with a measured potency or affinity are listed apart.
# Legend:
# [1] = system: Klebsiella pneumoniae; conditions: Concentration 32 ug.mL-1;; ASSAY_TEST Inhibition of Bacterial Growth; detection method Absorption (OD600); MEDIA CAMHB; plate type 384well; NBS; CORNING #3640; time 18 hr
# [2] = system: Candida albicans; conditions: Concentration 32 ug.mL-1; ASSAY_TEST Inhibition of Fungal Growth; detection method Absorption (OD530)
# [3] = system: Cryptococcus neoformans; conditions: Concentration 32 ug.mL-1; ASSAY_TEST Inhibition of Fungal Growth; detection method Resazurin; Absorption (OD600-OD570); plate type 384well; NBS; CORNING #3640
smiles,measurement,setting,value
COC(=O)c1ccc(NC(=O)Cn2c(=O)c3nnc(C(C)C)n3c3ccccc32)cc1,Inhibition,[1],11.69%
same,Inhibition,[2],-0.03%
same,Inhibition,[3],-26.77%
Cc1nnc2c(S(=O)(=O)N(Cc3cc(F)cc(F)c3)c3cccc(F)c3)cccn12,Inhibition,[1],4.57%
same,Inhibition,[2],6.53%
same,Inhibition,[3],-8.02%
CC(C)c1ccc(N(Cc2cccc(Cl)c2)S(=O)(=O)c2cccn3cnnc23)cc1,Inhibition,[1],-3.32%
same,Inhibition,[2],3.48%
same,Inhibition,[3],-7.96%
O=C(Cn1nc2n(CCc3ccccc3)c(=O)c3ccccc3n2c1=O)Nc1ccc2c(c1)OCO2,Inhibition,[1],5.15%
same,Inhibition,[2],15.71%
same,Inhibition,[3],-16.57%
CCc1cccc(NC(=O)Cn2nc3ccc(SC(C)(C)C)nn3c2=O)c1,Inhibition,[1],16.66%
same,Inhibition,[2],3.39%
same,Inhibition,[3],-23.79%
CC(C)c1nnc2c(SCC(=O)Nc3ccc(F)cc3F)nc3ccccc3n12,Inhibition,[1],13.12%
same,Inhibition,[2],-0.24%
same,Inhibition,[3],-26.87%
O=C(Cn1nc2ccc(Sc3ccccc3)nn2c1=O)Nc1ccc(Cl)cc1,Inhibition,[1],9.24%
same,Inhibition,[2],8.96%
same,Inhibition,[3],-7.55%
CCC(C)NC(=O)Cn1nc2n(CC(C)C)c(=O)c3ccc(C(=O)NC4CCCCC4)cc3n2c1=O (stereo not given),Inhibition,[1],0.48%
same,Inhibition,[2],-1.97%
same,Inhibition,[3],-14.64%
COc1ccc(-n2ccn3c(-c4ccc([N+](=O)[O-])cc4)nnc3c2=O)cc1Cl,Inhibition,[1],9.41%
same,Inhibition,[2],5.76%
same,Inhibition,[3],-13.11%
Cc1ccc(NC(=O)Cn2nc3c(N4CCOCC4)nc4ccccc4n3c2=O)cc1C,Inhibition,[1],11.25%
same,Inhibition,[2],-0.6%
same,Inhibition,[3],-25.03%
